Drawing on PubChem BioAssay (NCI), this text covers growth for 39 compounds.

“And” between values parts separate entries of the source, which are not always exact repeats. Equal entries are not always repeated. Compounds without any hit were thinned out: in the full panel of roughly 83,000, 20% have a hit.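 Cells were grown in 96-well plates and exposed to the test compound at a single concentration for 48 hours; results are reported as percent growth, with values below 10 considered active.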 The source made the active and inactive calls.

For the first assay, the system named is NCI-H460 lung. The assay is described as follows: NCI-60 one-dose screen, 48 h (100 = growth as untreated, 0 = no growth, -100 = all killed). The note with it: 10 µM. The procedure: Growth inhibition of the NCI-H460 human Non-Small Cell Lung tumor cell line is measured as a screen for anti-cancer activity. Cells are grown in 96 well plates and exposed to the test compound for 48 hours. Compounds are tested at a single concentration, which is 10^-5 M for most compounds. The reported endpoint is percent growth (GI% or GIPRCNT), where numbers from 0 - 100% represent growth inhibition, and numbers from -100% - 0 represent cell death. For example, a value of 40 represents 60% growth inhibition. A value of 0 means no net growth occurred over the course of the experiment. A value of -40 indicates 40% of cells at the beginning of the experiment died by the end of the experiment. A value of -100 means all cells are dead at the end of the experiment.
NCI-60 Human Tumor Cell Lines Screen was performed using the standard one-dose NCI protocol, which is described in more detail at https://dtp.cancer.gov/discovery_development/nci-60/default.htm.
Compounds with GIPRCNT values below 10 were considered active. Activity score was based on GIPRCNT using the following formula: […]
Score is 0 for GIPRCNT values of 100 or above, 50 for GIPRCNT values of 0, and 100 for GIPRCNT values of -100.
As to `CS/C(=C\c1ccc(C(=O)c2ccc(C)cc2)n1C)S(C)=O` (stereo not given), the growth is 96.8% (inactive).

Still in this assay, the particulars now being: 10 µM unless noted.
Consider `CC(=O)C[n+]1ccccc1Sc1ccc(Cl)cc1`, for which the growth is 77% (inactive).

Regarding `CC(=O)Oc1cc(C)c(OC(C)=O)c(C)c1C`, the growth was 105% (inactive).

Consider `CCOC(=O)c1ccncc1`, for which the growth was 104% (inactive).

Turning to `Nc1nc(=S)c2[nH]cnc2[nH]1`, the growth was 3.77% (active) and 6.79% (active).

In the case of `CCc1ccccc1-n1[nH]c(C)c(C=N)c1=O`, the growth is 109% (inactive).

Take `COc1cc([C@@H]2c3cc4c(cc3[C@H](O)[C@H]3COC(=O)[C@@H]23)OCO4)cc(OC)c1OC`: the growth is 4.7% (active) and -1.68% (active).

For the compound `COC(=O)c1nc(=S)[nH]c(C(=O)OC)c1C(=O)c1ccc(OC)cc1`, the growth is 114% (inactive).

For `COc1cc2c(cc1O)C(=O)CCCC2`, the growth was 103% (inactive).

In the case of `CC1NC(C)c2ccc3ccccc3c2O1` (stereo not given), the growth was 108% (inactive).

Consider `O=C1c2ccccc2CN1c1ccccc1`, for which the growth was 103% (inactive).

With `Cc1cccc(Cl)c1N`, the growth is 107% (inactive).

For the compound `Cc1ccc(NC(=S)N/C=C(\c2ccccc2)S(=O)Cc2ccccc2)c(C)c1` (stereo not given), the growth was 101% (inactive).

`N#Cc1c(N)nc2c(c(-c3ccc(Cl)cc3)nn2-c2ccccc2)c1C#N`: the growth is 96.8% [100 µM] (inactive).

As to `CCN(CC)C(CC(=O)c1ccccc1)C(=O)c1ccccc1` (stereo not given), the growth is 106% (inactive).

With `O=C1c2ccccc2C(c2ccccc2)C1c1ccccc1` (stereo not given), the growth was 95.8% (inactive).

On to `c1ccc2c[n+](Cc3ccc4ccccc4n3)ccc2c1`, for which the growth is 88.4% (inactive).

As for `CCC(C)(O)CCC(C)(O)CC` (stereo not given), the growth is 116% (inactive).

For the compound `O=c1[nH]c(=O)n(C2OC(CO)C(O)C2O)cc1I` (stereo not given), the growth is 116% (inactive) and 125% (inactive).

For `CCc1ccc(OC(=O)CCl)cc1`, the growth is 106% (inactive).

For the compound `COc1ccc(CCl)c(C)c1OC`, the growth was 103% (inactive).

As for `Cn1c(N)c(N=O)c(=O)n(C)c1=O`, the growth is 111% (inactive) and 102% (inactive).

For `CCN(CC)Cc1cc2[nH]c3c4ccc(Cl)cc4ncc3c2cc1OC`, the growth is 0.598% (active) and 14% (inactive).

Turning to `Nc1ccc(Cl)c(S(=O)(=O)O)c1`, the growth was 105% (inactive).

`CCOCCC(=O)O`: the growth is 102% (inactive).

`Oc1cccnc1CN1CCOCC1`: the growth was 114% (inactive) and 109% (inactive).

`CNc1ccc(Cl)cc1S(=O)(=O)c1ccccc1[N+](=O)[O-]`: the growth was 107% (inactive) and 108% (inactive).

For `Cc1nc2c(=O)[nH]c(=S)[nH]c2[nH]c1=O`, the growth is 106% (inactive) and 110% (inactive).

As to `COc1ccc([N+](=O)[O-])cc1OC`, the growth was 102% (inactive) and 111% (inactive).

Take `CS(=O)(=O)c1nsc(N)n1`: the growth is 106% (inactive).

As to `Cc1ccc(N)cc1S(=O)(=O)O`, the growth is 109% (inactive) and 107% (inactive).

On to `CC1(CO)CCCC1NCCNC1CCCC1(C)CO` (stereo not given), for which the growth is 104% (inactive) and 112% (inactive).

As to `Cc1cc2ccccc2c2cc3ccccc3cc12`, the growth is 89.2% (inactive).

Turning to `C/C=C/C(=O)OCCCCCCCCCCCC`, the growth is 108% (inactive).

For `CN(C)C(=S)N(C)C`, the growth is 119% (inactive).

Take `CCOC(=O)C(N)Cc1cc(I)c(O)c(I)c1` (stereo not given): the growth is 109% (inactive) and 115% (inactive).

As for `CC(=O)Nc1ccc2oc(=O)ccc2c1`, the growth was 109% (inactive).

`COc1ccc(/C=C/C(=O)O)cc1OC`: the growth was 103% (inactive).

Consider `O=C(O)COc1ccccc1F`, for which the growth is 101% (inactive).

Staying with this assay, now noted: 100 µM.
As for `CS/C(=C\c1ccc(C(=O)c2ccc(C)cc2)n1C)S(C)=O` (stereo not given), the growth was 91.4% (inactive).
